In PubChem BioAssay AID529 (NMMLSC, 2006):
Hit rate of the full screen: of about 24,000 compounds, about 50 (0.2%) were called active. Not shown: some 9% with an inconclusive outcome. What follows is part of a selection rich in actives, with near analogues and random picks from the rest. Unmarked numbers belong to inactive results.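 Rule for the calls: active = inhibition above 50%; inconclusive = compound itself fluorescent, judged against control cell fluorescence; inactive = the rest.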

molecular target: Integrin alpha-4 (Homo sapiens) (UniProt P13612); experiment: blockers of LDV-FITC ligand binding on VLA-4 – Jurkat cells, Mn2+ activated, primary screen (AID 529); settings: LDV-FITC binding with Mn2+, flow cytometry, stronger effect = higher value, 100% = Mn2+-driven binding gain fully reversed, screened at 10 µM (by protocol);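 note: 0% = Mn2+ stimulated cells lacking compound and 100% = ligand binding without Mn2+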
Sequence (P13612 whole entry, looked up): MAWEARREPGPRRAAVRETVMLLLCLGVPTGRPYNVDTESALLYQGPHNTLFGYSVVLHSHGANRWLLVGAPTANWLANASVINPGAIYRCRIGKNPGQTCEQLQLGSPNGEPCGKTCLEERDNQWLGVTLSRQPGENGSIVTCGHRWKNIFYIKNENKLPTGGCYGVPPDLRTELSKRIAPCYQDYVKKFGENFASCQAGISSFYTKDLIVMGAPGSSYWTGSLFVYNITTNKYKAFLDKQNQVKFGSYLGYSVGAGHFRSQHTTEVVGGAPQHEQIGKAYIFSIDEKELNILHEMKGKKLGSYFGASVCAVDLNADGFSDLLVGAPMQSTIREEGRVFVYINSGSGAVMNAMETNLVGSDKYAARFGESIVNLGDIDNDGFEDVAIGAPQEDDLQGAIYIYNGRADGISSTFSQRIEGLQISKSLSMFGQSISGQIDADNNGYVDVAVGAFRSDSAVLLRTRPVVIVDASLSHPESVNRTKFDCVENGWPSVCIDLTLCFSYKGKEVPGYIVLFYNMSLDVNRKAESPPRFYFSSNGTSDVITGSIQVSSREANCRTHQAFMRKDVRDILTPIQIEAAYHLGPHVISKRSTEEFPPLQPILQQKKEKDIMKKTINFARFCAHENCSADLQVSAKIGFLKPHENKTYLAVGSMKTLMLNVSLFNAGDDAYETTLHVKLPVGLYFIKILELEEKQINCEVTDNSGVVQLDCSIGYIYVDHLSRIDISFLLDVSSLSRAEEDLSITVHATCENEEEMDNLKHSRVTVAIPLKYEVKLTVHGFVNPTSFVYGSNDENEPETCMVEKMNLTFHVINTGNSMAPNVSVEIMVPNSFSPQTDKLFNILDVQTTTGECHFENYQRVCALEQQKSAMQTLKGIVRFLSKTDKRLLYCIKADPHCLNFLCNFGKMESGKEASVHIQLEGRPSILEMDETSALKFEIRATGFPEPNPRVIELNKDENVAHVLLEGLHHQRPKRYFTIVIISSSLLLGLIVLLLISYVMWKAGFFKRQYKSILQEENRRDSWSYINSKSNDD

| Compound | inhibition |
| --- | --- |
| Cc1cc(C)c2c(n1)nn1c(N3CCOCC3)cc(C)nc21 | -14% |
| O=C(CN1CCOCC1)Nc1c2c(nc3c1CCC3)CCC2 | -12% |
| Cc1cccc(CSc2nnc(Cn3c(=O)sc4ccccc43)n2C)c1 | 2% |
| CCOC(=O)c1cccc(NC(=O)CCc2c(C)nc3ncnn3c2C)c1 | 10% |
| COc1cccc(N2C(=O)C3CCCN3C2c2ccc(F)cc2)c1 (stereo unspecified) | -5% |
| Cc1oc(C)c(C(=O)NCCCC(=O)O)c1C(=O)NCCCC(=O)O | 5% |
| CC1=NCCN1S(=O)(=O)c1ccc(Br)c(C)c1 | -21.5% |
| C=CCSc1nnc(Cn2c(=O)sc3ccccc32)n1C | 5% |
| COc1ccc(OC)c(C2N(c3ccccn3)C(=O)C3CCCN32)c1 (stereo unspecified) | -11% |
| Cc1cc(NC(=O)CSCc2nc(-c3cccc(Cl)c3)oc2C)no1 | 5% |
| Cc1ccc(C(=O)N(CN2CCCC2=O)c2ccc(F)cc2)cc1 | -10% |
| CCN(CCCNC(=O)C1CCN(S(=O)(=O)c2cnc[nH]2)CC1)c1ccccc1 | 0% |
| OCc1nc(CO)n(Cc2ccccc2)n1 | -2.3% |
| CCCCNC(=O)c1c[nH]c2ccc(S(=O)(=O)Nc3ccc(OCC)cc3)cc2c1=O | -22.5% |
| CCc1nnc(NC(=O)CSc2nnc(Cc3ccccc3)n2-c2ccc(OC)cc2)s1 | -26.5% |
| O=C(CN1CCN(C(=O)c2cccc(F)c2)CC1)Nc1ccccc1F | 7% |
| Cc1c(C(=O)Nc2ccccc2Cl)oc2ccc(S(=O)(=O)N3CCC4(CC3)OCCO4)cc12 | -8% |
| Cc1cccc2c1N(CC(=O)OC(C)C)C(=O)C2=O | 10.7% |
| COc1ccc(C2CC(c3ccc(C)cc3)Nc3ncnn32)cc1 (stereo unspecified) | -3.7% |
| O=C(Nc1nc2ccc(S(=O)(=O)N3CCCC3)cc2s1)C1CCCO1 (stereo unspecified) | -33.5% |
| COc1ccc(CCNC(=O)CSc2nnc(CNC(=O)c3cccs3)o2)cc1OC | 13% |
| CCOc1ccc(Cn2nnc(C(=O)NCc3ccccc3)c2N)cc1 | -1% |
| Cc1ccc(C)c(NC(=O)CSc2nnc(Cc3cccn3C)n2-c2ccc(F)cc2)c1 | 10% |
| CCN(CC)C(=O)N1CCN(C(=O)c2ccc(C)cn2)CC1 | -8% |

| Compound | inhibition |
| --- | --- |
| O=C(NCc1ccc2c(c1)OCO2)C1CCCN(S(=O)(=O)c2cccs2)C1 (stereo unspecified) | 3% |
| CC(Sc1sc(=S)sc1SC(C)C(=O)O)C(=O)O (stereo unspecified) | -53.5% |
| CC1(C)CC(O)C(CCC(O)c2ccccc2)C(C)(C)N1 (stereo unspecified) | -6% |
| Cc1nc(NC(=O)CCC(=O)O)sc1C(=O)N(C)C | -12% |
| CCCCc1nccn1CCn1ccnc1CCCC | -5% |
| CCCN1CCN(CCCNC(=O)CN2C(=O)COc3ccccc32)CC1 | 1% |
| CCCn1cc(SCC(N)=O)c2ccccc21 | -4% |
| O=S(=O)(NCc1ccccc1Cl)c1cnc[nH]1 | -2% |
| O=C(C(Cc1ccccc1)n1cccc1)N1CCN(C2CCCCC2)CC1 (stereo unspecified) | 15% |
| CCCS(=O)(=O)N1CCN(C(=O)c2cccs2)CC1 | -15% |
| COc1ccc(C2CC(c3ccc(Cl)cc3Cl)Nc3nc(N)nn32)cc1OC (stereo unspecified) | -5% |
| CCn1c(=O)cc(SCC(=O)NCc2ccc3c(c2)OCO3)c2ccccc21 | 5% |
| CCOC(=O)C1CCN(C(=O)CSc2cc(=O)n(C)c3ccccc23)CC1 | -2% |
| COc1ccc(S(=O)(=O)NC2(C(F)(F)F)N=C3SCCN3C2=O)cc1 (stereo unspecified) | -5% |
| O=C(CC(Cc1ccccc1)C(=O)O)NCCc1ccc2c(c1)OCO2 (stereo unspecified) | -16% |
| Cc1cccn2c(=O)c3cc(C(=O)NCc4ccccn4)n(C)c3nc12 | 52% (active) |
| CCOC(=O)N1CCC(NC(=O)c2cnn3ccccc23)CC1 | 2.5% |
| CCOc1ccc(OCC)c(NC(=O)CN(C)S(=O)(=O)c2cccc3nsnc23)c1 | 5% |
| CCN(CC)S(=O)(=O)c1ccc2[nH]cc(C(=O)NCCc3ccccc3)c(=O)c2c1 | 2% |
| O=C(c1ccccc1)c1cccn1CC(=O)N1CCN(c2ccc(F)cc2)CC1 | 49% |
| OCc1n[nH]c(CO)n1 | 2% |
| COc1ccccc1-n1cnc2cc(C(=O)NCC3CCCO3)ccc21 (stereo unspecified) | -11% |
| CCOC(=O)Cn1c2c(c(-c3ccccc3OC)cc1=O)CCCC2 | 16% |
| Cc1cccn2c(=O)c3cc(C(=O)N4COCC4(C)C)n(C)c3nc12 | -28% |

| Compound | inhibition |
| --- | --- |
| OCCNCCCCOc1ccccc1F | -13.5% |
| O=C(CSc1nc2ncccc2[nH]1)Nc1ccc2c(c1)OCCO2 | -23% |
| Cc1ccc(N2C(=O)c3oc4ccccc4c(=O)c3C2c2cccnc2)nc1 (stereo unspecified) | -22% |
| Cc1nc2nc(SCC(=O)NCc3ccco3)nn2c(C)c1Cc1ccccc1 | -12.3% |
| COc1ccc(NC(=O)C2CCCN(S(=O)(=O)c3cccc4cccnc34)C2)cc1 (stereo unspecified) | 0% |
| O=C(NC(=O)c1ccc(Cl)c(Cl)c1)OC1CCS(=O)(=O)C1 (stereo unspecified) | -4% |
| COc1ccc(Cl)cc1S(=O)(=O)N1CCN(CC(=O)C(C)(C)C)CC1 | 14% |
| COc1ccccc1N1CCN(Cc2nnnn2CCc2ccccc2)CC1 | -8% |
| COc1cc(C2C(C(=O)Nc3ccc(F)cc3)=C(C)Nc3nc(CCCO)nn32)cc(OC)c1OC (stereo unspecified) | -7% |
| COC(=O)Cn1c(=NC(=O)CSCC(=O)Nc2cc(C)on2)sc2ccccc21 | -10.5% |
| COc1ccc(N2C(=O)C3CCCN3C2c2cccs2)cc1 (stereo unspecified) | 8% |
| CCn1cc(C(=O)N2CC=C(c3ccccc3)CC2)c(=O)c2ccc(C)nc21 | 4% |
| CCOC(=O)N1CCC(C(N)=O)CC1 | -7% |
| CCc1nnc(NC(=O)CCC(=O)O)s1 | -11% |
| Cc1ccc(NC(=O)C2CCCN(S(=O)(=O)c3c(C)noc3C)C2)c(C)c1 (stereo unspecified) | -21% |
| CCOC(=O)CSc1nnc(CNC(=O)c2ccco2)n1-c1ccc(F)cc1 | 14% |
| Cc1ccc(-c2nc(CS(=O)CC(=O)NC3CCCC3)c(C)o2)cc1 (stereo unspecified) | -15% |
| Cc1ccc(C)c(N2CCN(C(=O)CCc3nc4ccccc4[nH]3)CC2)c1 | -5% |
| CCOC(=O)N1CCC(NC(=O)CN2C(=O)COc3ccc(C(C)(C)C)cc32)CC1 | 7% |
| CCn1c(SCC(=O)Nc2ccccc2F)nc2c(c1=O)SC(C)C2 (stereo unspecified) | 3.3% |
| CCN(CC(=O)Nc1ccc2c(c1)OCCO2)Cc1cc(=O)oc2cc(C)c(C)cc12 | -1.5% |
| O=C(CSC1=Nc2ccccc2C2=NC(c3ccccc3)C(=O)N12)NCC1CCCO1 (stereo unspecified) | 3% |
| Cc1cc(=O)n2nc(N3CCCC(C(=O)N4CCN(C)CC4)C3)sc2n1 (stereo unspecified) | -12.3% |
| COc1cc2[nH]c(=O)n(CCC(=O)NC3CCN(Cc4ccccc4)CC3)c(=O)c2cc1OC | 11% |

| Compound | inhibition |
| --- | --- |
| COCCn1c(=O)[nH]c2cc(C(=O)NCc3cccnc3)ccc2c1=O | -22% |
| CCOC(=O)c1c(NC(=O)c2cccs2)sc(C)c1C | -11.5% |
| CCn1cc(C(=O)NCC2CCCO2)c(=O)c2cc(S(=O)(=O)N3CCCCC3)ccc21 (stereo unspecified) | 20% |
| CCn1ncc(C2=NOC(C(=O)N3CCN(c4ccccc4)CC3)C2)c1C (stereo unspecified) | 7% |
| O=S1(=O)CCN2C(=N1)SC1=C2CCN(Cc2ccccc2)C1 | 4% |
| CCCOC(=O)c1[nH]c2c(c1C)C(=O)CC(c1cc(OC)c(OC)c(OC)c1)C2 (stereo unspecified) | -2% |
| COc1ccccc1CNC(=O)Cn1cc2c(n1)CCCC2 | -2% |
| CCOC(=O)N1CCN(C(=O)c2ccc3nc4cc(Cl)ccc4c(=O)n3c2)CC1 | 6.7% |
| O=C(NCc1ccc2c(c1)OCO2)c1cc2c(s1)CS(=O)(=O)C2 | -4% |
| O=C(NCc1ccco1)c1cccn2c(=O)c3cc(Br)ccc3nc12 | -34% |
| O=c1ccn(Cc2ccccc2Cl)cc1 | -16% |
| COc1ccc(NC(=O)CN2CCN(S(=O)(=O)c3ccc(F)cc3)CC2)cc1Cl | 9% |
| CCOC(=O)c1ccn(-c2nc(-c3ccco3)cc(C(F)(F)F)n2)n1 | -5% |
| Cc1ccc2c(c1)N(CCCC(=O)NCc1cccnc1)C(=O)CO2 | -5% |
| COc1ccc(CNC(=O)C2CCN(S(=O)(=O)N3CCOCC3)CC2)cc1 | 3% |
| COC(=O)c1ccc2c(=O)n(CC3CCCO3)c(=S)[nH]c2c1 (stereo unspecified) | -11% |
| Cc1cccc(NC(=O)CSc2nnc(NC(=O)CN3CCOCC3)s2)c1 | -21% |
| COc1ccc(N2C(=O)c3cccc4cccc(c34)C2=O)nn1 | -1.5% |
| CCOCCCN1C(=O)CN(C2CCCCC2)C(=O)C1c1ccc(OCC)c(OC)c1 (stereo unspecified) | 7% |
| Cc1ccc(C)c(N(CC(=O)NCc2ccco2)C(=O)CCC(=O)Nc2ccccn2)c1 | -3% |
| N#CC1=C(N)Oc2cc(O)ccc2C1C1CCCCC1 (stereo unspecified) | -8% |
| O=C(C1CCN(S(=O)(=O)c2cccs2)CC1)N1CCCCCC1 | -3% |
| Cc1nc(C)c2c(c1C(F)(F)F)-c1ccccc1C2(F)F | -6.5% |
| O=C(NC1(C(F)(F)F)N=C2SCCN2C1=O)c1ccco1 (stereo unspecified) | -21% |
